Assay in all cases: NCI-60 one-dose screen, 48 h (100 = growth as untreated, 0 = no growth, -100 = all killed)
Common to all, as to settings: 10 µM unless noted

In test [1] the test system is NCI-H23 lung.
Test [2] concerns NCI-H226 lung.
The test system of test [3] is NCI-H322M lung.
The subject of test [4] is HOP-62 NSCLC.
The test system of test [5] is NCI-H460 lung.
The subject of test [6] is HOP-92 NSCLC.
In test [7] the test system is NCI-H522 lung.
The test system of test [8] is A549/ATCC NSCLC.
Test [9] relates to 786-0 renal.
In test [10] the test system is COLO 205 colon.
For test [11], the system named is DU-145 prostate.
For test [12], the system named is K-562 leukemia.
The subject of test [13] is MALME-3M melanoma.
Test [14] has as its system MDA-MB-231 breast.
For test [15], the system named is RXF 393 renal.
Test [16] relates to SF-268 CNS.
The test system of test [17] is SF-295 CNS.
For test [18], the system named is SF-539 CNS.
Test [19] concerns UACC-257 melanoma.
The test system of test [20] is M14 melanoma.

We go through 8 compounds from PubChem BioAssay (NCI).

Each structure is given as a SMILES string. The panel holds about 83,000 compounds, 20% with a hit somewhere; the sample as a whole holds those more often.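 Step 1: grow cells in 96-well plates. Step 2: add test compound at a single concentration. Step 3: incubate 48 h. Step 4: record percent growth.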 Unmarked numbers belong to inactive results. The source made the active and inactive calls. The calls were made as follows: active = growth percent below 10; inactive = the rest.

As for `Cc1cc(O)c(C2=NN(c3ccc(S(N)(=O)=O)cc3)C(c3ccc(Cl)cc3)C2)c(C)c1Cl` (stereo not drawn), the growth in test [1] is 78.8%; in [2] it was 106%; in test [3], 75.3%; in test [4], 84.3%; in test [5], 3.35% (active); in test [6], 21.3%. Further, the growth is 57.7% in [7]; 33.2% in [8]; 43.3% in test [9]; 30.8% in test [10]; 49.3% in test [11]; 21% in test [12]. The growth was 103% in [13]; 59% in test [14]; 48.1% in test [15]; 61.7% in [16]; 20.4% in test [17]; 79% in test [18]. Further, the growth in test [19] is 74.1%; in [20] it was 39.1%.
As to `CCCCN(CCCC)CCCN=c1nc2c(c(N)n1-c1ccccc1)c(=S)n(-c1ccccc1)c(=S)n2-c1ccccc1`, the growth in test [1] was -56.3% (active); in [2], -82.5% (active); in test [3] it was -57.8% (active); in test [4], -99.6% (active); in test [5], -95.7% (active); in test [6], -66.9% (active). Also, the growth in test [7] was -54.8% (active); in test [8], -38.4% (active); in test [9] it was -100% (active); in test [10] it was -74.1% (active); in test [11], -100% (active); in test [12] it was -90.3% (active). Besides, the growth in test [13] was -91.5% (active); in test [14], -89.1% (active); in test [15], -67.7% (active); in [16], -94% (active); in [17] it was -100% (active); in test [18], -97.7% (active). In addition, the results for the growth in [19] and in test [20] were -73.1% (active) and -86.3% (active), respectively.
Turning to `Nc1nc2c(c3ncccc13)C(c1ccccc1)Cc1ncccc1-2` (stereo not drawn), the growth in test [1] is 83.3%; in test [2] it was 88.4%; in [3], 102%; in test [4], 72.1%; in [5] it was 92%; in [6], 96.1%. Besides, the growth in [7] was 42.9%; in test [8] it was 72.3%; in test [9], 104%; in test [10], 87.8%; in [11], 103%; in test [12], 27.1%. Also, the growth is 76.1% in test [13]; 65.9% in test [14]; 99.3% in test [15]; 86.4% in test [16]; 67.4% in [17]; 78.1% in test [18]. In addition, the growth in test [19] is 93.1%; in test [20], 44.8%.
Take `COc1ccc2[nH]cc(C(c3ccc(Cl)cc3)N3CCCC3)c2c1` (stereo not drawn): the growth in [1] is 93.2%; in [2], 98.2%; in test [3], 94.3%; in [4], 97.6%; in test [5], 101%; in test [6], 79.2%. The growth was 82.1% in test [7]; 98.8% in test [8]; 102% in test [9]; 114% in [10]; 101% in test [11]; 90.2% in test [12]. In addition, the growth is 72.8% in test [13]; 94.6% in test [14]; 82.9% in test [15]; 92.5% in [16]; 94% in test [17]; 98.2% in [18]. Besides, the growth in [19] is 91.9%; in test [20] it was 95%.
In the case of `Cc1n(Cc2ccc3ccccc3n2)cc[n+]1Cc1ccc2ccccc2n1`, the growth in test [1] is 69.8%; in test [2], 88.1%; in test [3], 103%; in test [4] it was 90.6%; in test [5], 95%; in [6], 74.5%. The growth in test [7] is 35.9%; in test [8], 88.6%; in test [9] it was 97.8%; in test [10], 33.2%; in test [11] it was 94.6%; in [12], 36.2%. Also, the growth is 55.9% in test [13]; 97.3% in test [14]; 86.8% in test [15]; 73.5% in test [16]; 87.7% in [17]; 67.9% in test [18]. Besides, the growth in test [19] was 42.6%; in [20], 86.9%.
As for `OC(c1cc2cc(Cl)ccc2c2cc(C(F)(F)F)ccc12)C1CCCCN1` (stereo not drawn), the growth is -78.8% (active) in [1]; -73% (active) in test [2]; -42.7% (active) in [3]; -92.3% (active) in [4]; -67.8% (active) in test [5]; -76.1% (active) in test [6]. Further, the growth in test [7] was -89.6% (active); in test [8], -85.9% (active); in test [9] it was -67.5% (active); in [10], -87.2% (active); in test [11] it was -95.8% (active); in test [12], -76.8% (active). The growth in test [13] is -61.9% (active); in test [14] it was -68% (active); in [15], -95.4% (active); in test [16], -90.1% (active); in [18], -80.5% (active); in [19], -84% (active). For the same compound, the growth in test [20] is -72% (active).
For `O=C(/C=C/c1cn(-c2ccccc2)nc1-c1cccc(Nc2ccnc3cc(Cl)ccc23)c1)c1ccc2c(c1)OCO2`, the growth in test [1] was 101%; in [2], 99.1%; in test [3], 86.2%; in [4], 107%; in [5] it was 102%; in test [6], 88.1%. Further, the growth was 127% in [7]; 93.4% in test [8]; 99.8% in test [9]; 102% in [10]; 76.8% in test [11]; 66.8% in test [12]. Further, the growth in test [13] was 38%; in [14], 72.7%; in [15] it was 95.2%; in test [16], 89.7%; in test [17] it was 115%; in [18], 95.7%. In addition, the growth is 95% in test [19] and 111% in [20].
`C#CC[C@@H]1C[C@]2(C)[C@H]3CC[C@@H]4[C@H]5C(C(=C)C)CC[C@]5(C(=O)NCCCCN)CC[C@@]4(C)[C@]3(C)CC[C@H]2C(C)(C)[C@H]1OC(C)=O` (stereo partly drawn): the growth in test [1] is 11.7%; in test [2], 96.1%; in [3] it was 60.4%; in test [4], 105%; in test [5], -56.5% (active); in [6], 42.2%. The growth in [7] was -64.4% (active); in test [8] it was -54.1% (active); in test [9] it was -87.5% (active); in test [10] it was -71.6% (active); in test [11], -77.8% (active); in test [12] it was -9.82% (active). In addition, the growth in [13] was 46.6%; in test [14] it was -81.2% (active); in test [15] it was -89.2% (active); in [16], 91.6%; in test [18] it was -82.9% (active); in test [19] it was 85.9%. In [20], the growth was -58.5% (active).
